A number with no mark means an inactive call. Records with an inconclusive call do not appear. Activity calls are given as the source filed them. Calls come from the whole dose curve; as a rule, active = well fitted curve in the direction sought with a large enough effect in the repeat runs; inconclusive = weak or mixed curves; inactive = no such curve, though single readings can be large; an effect the other way counts as inactive or inconclusive. Positions of bridges follow the written chain, without caps; N, C: chain ends. Non-standard residues stand in square brackets, D forms with d. Residues, ends and D or L forms follow the SMILES beside them. hArg = N=C(N)NCCCC[C@H](N)C(=O)O; Mpa = O=C(O)CCS

Consider 24 molecules from PubChem BioAssay (Tox21).

A short description of assay [1]: qHTS RealTime-Glo MT Cell Viability Assay in HepG2 cells - 32 hour (AID 1224877). Note: nearly all actives have a fitted effect of over 55% in size. The method, boiled down: (§1)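 Tox21 10K library screened in qHTS format on HepG2 cells carrying RealTime-Glo reagents. Compounds were added after a 5 h preincubation, and the luminescent signal from continuous culture was measured repeatedly during 40 h treatment.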
(In general: In qHTS, concentration-response curves come from the screen itself.)

Assay [2] in a line: A CellTox Green Cytotoxicity Assay to monitor cytotoxicity in HepG2 cells - 24 hour (AID 1224878). Note: nearly all actives have a fitted effect of over 45% in size. The method, boiled down:
(§2)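 Read-out is fluorescence of a cyanine dye excluded from live cells that stains DNA of dead HepG2 cells, with signal proportional to cytotoxicity. Plates were read at 0, 8, 16, 24, 32 and 40 h after compound addition.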

The nature of assay [3]: A CellTox Green Cytotoxicity Assay to monitor cytotoxicity in HepG2 cells - 40 hour (AID 1224879). Note: nearly all actives have a fitted effect of over 40% in size. Put shortly: as §2
Assay [4] can be described thus: qHTS RealTime-Glo MT Cell Viability Assay in HEK293 cells - 0 hour (AID 1224880). Note: top concentration of the series differs between compounds; nearly all actives have a fitted effect of over 45% in size. Put shortly: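 Cells were seeded together with NanoLuc luciferase and a prosubstrate that viable cells reduce to a luciferase substrate. After a 5 h incubation at 37 C/5% CO2, compounds were added and luminescence was measured repeatedly during 40 h of treatment.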
Assay [5] can be described thus: A CellTox Green Cytotoxicity Assay to monitor cytotoxicity in HEK293 cells - 32 hour (AID 1224881). Note: nearly all actives have a fitted effect of over 40% in size. Put shortly: (§3)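 Nonlytic real-time cytotoxicity: HEK293 + CellTox Green reagent plated, 5 h preincubation, pintool compound addition (23 nL in DMSO), 37 C for 40 h, fluorescence measured at successive time points.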
A short description of assay [6]: A CellTox Green Cytotoxicity Assay to monitor cytotoxicity in HepG2 cells - 0 hour (AID 1224882). Note: nearly all actives have a fitted effect of over 35% in size. The method, boiled down:
as §2

The nature of assay [7]: A CellTox Green Cytotoxicity Assay to monitor cytotoxicity in HepG2 cells - 32 hour (AID 1224883). Note: nearly all actives have a fitted effect of over 50% in size. Put shortly: as §2
Assay [8] in a line: A CellTox Green Cytotoxicity Assay to monitor cytotoxicity in HEK293 cells - 8 hour (AID 1224884). Note: nearly all actives have a fitted effect of over 35% in size. The method, boiled down: as §3
Assay [9] can be described thus: qHTS RealTime-Glo MT Cell Viability Assay in HepG2 cells - 16 hour (AID 1224885). Note: nearly all actives have a fitted effect of over 50% in size. The method, boiled down: as §1
Assay [10] in a line: qHTS RealTime-Glo MT Cell Viability Assay in HEK293 cells - 24 hour (AID 1224886). For activity change, negative = cytotoxicity: top concentration of the series differs between compounds. Note: nearly all actives have a fitted effect of over 50% in size. Note: potency is the fitted concentration of half-maximal effect. Put shortly: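 Luminescence generated by NanoLuc from substrate produced by living HEK293 cells served as the viability signal. Each value reflects the reading at its stated time point during continuous 40 h compound exposure at 37 C.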
% is set by controls: 0 for no effect and ±100 for the full control effect.

`O=C(CCCCC(=O)Nc1c(I)cc(I)c(C(=O)O)c1I)Nc1c(I)cc(I)c(C(=O)O)c1I`: the call in assay [1] and in assay [9] was inactive. Also, the Potency entry in assay [2], in assay [3], in assay [4], in assay [5], in [6] and in [7] was “inactive” in each case. Further, the Potency entry in assay [8] and in [10] was “inactive” each time.
With `CC(N)CCCC(C)(C)O` (configuration not stated), the outcome in assay [1] and in assay [9] was inactive. For the same molecule, the Potency result in assay [2], in assay [3], in [4], in [5], in [6] and in [7] was “inactive” throughout. The Potency entry in [8] and in assay [10] was “inactive” in each case.
Consider `CN(C)CCOC(=O)C(c1ccccc1)C1(O)CCCC1` (configuration not stated), for which the call in assay [1] and in assay [9] was inactive. In addition, the Potency result in [2], in assay [3], in [4], in assay [5], in assay [6] and in assay [7] was “inactive” each time. Moreover, the Potency entry in assay [8] and in assay [10] was “inactive” throughout.
On to `NC(=O)[C@@H]1CSSCCC(=O)N[C@@H](CCCCN=C(N)N)C(=O)NCC(=O)N[C@@H](CC(=O)O)C(=O)N[C@@H](Cc2c[nH]c3ccccc23)C(=O)N2CCC[C@H]2C(=O)N1` ([Mpa][hArg]GDWPC-NH2; disulfide 1-7), for which the result in assay [1] and in assay [9] was inactive. Besides, the Potency result in assay [2], in assay [3], in [4], in assay [5], in assay [6] and in assay [7] was “inactive” each time. Moreover, the Potency entry in [8] and in assay [10] was “inactive” in each case.
Take `COc1c2occc2c(OC)c2c(=O)cc(C)oc12`: the result in assay [1] and in assay [9] was inactive. In addition, the Potency result in [2], in assay [3], in assay [4], in assay [5], in [6] and in [7] was “inactive” throughout. Besides, the Potency entry in assay [8] is “inactive”. In addition, the Potency in [10] is 8.49 µM (active).
With `CC1=NN(c2ccc(S(=O)(=O)O)cc2)C(=O)C1`, the molecule was classed as inactive in assay [1] and in assay [9]. The Potency result in [2], in assay [3], in assay [4], in [5], in assay [6] and in assay [7] was “inactive” throughout. Also, the Potency entry in [8] and in assay [10] was “inactive” each time.
In the case of `CCOCCOCC`, the molecule was classed as inactive in [1] and in assay [9]. Moreover, the Potency entry in assay [2], in assay [3], in assay [4], in [5], in assay [6] and in assay [7] was “inactive” each time. Besides, the Potency result in assay [8] and in [10] was “inactive” each time.
Regarding `NCc1ccc(S(N)(=O)=O)cc1`, the molecule was classed as inactive in [1] and in [9]. In addition, the Potency entry in assay [2], in assay [3], in [4], in [5], in assay [6] and in assay [7] was “inactive” each time. Further, the Potency entry in assay [8] and in assay [10] was “inactive” each time.
For the molecule `C[C@H]1[C@@H](c2ccccc2)NC(=O)N1C`, the molecule was classed as inactive in [1] and in assay [9]. Further, the Potency entry in [2], in assay [3], in assay [4], in assay [5], in assay [6] and in [7] was “inactive” throughout. Besides, the Potency result in assay [8] and in [10] was “inactive” each time.
In the case of `N[C@@H](Cc1ccc(O)cc1)C(=O)O`, the activity change, negative = cytotoxic is -0.0666% [at 6.97 µM] in assay [1] and 0.618% [at 6.97 µM] in assay [9]. Also, the cytotoxicity in assay [2] is -12.9% [at 6.97 µM]; in [6], 1.32% [at 6.97 µM]. Further, the cytotoxicity increase is -8.31% [at 6.97 µM] in [3], 4.36% [at 6.97 µM] in assay [5], -9.11% [at 6.97 µM] in assay [7] and -1.4% [at 6.97 µM] in assay [8]. Moreover, the activity change, negative = cytotoxicity in assay [4] is 4.85% [at 6.97 µM]; in assay [10] it was -0.381% [at 6.97 µM].
Regarding `CC(C)c1ccc(C=O)cc1`, the molecule was classed as inactive in [1] and in [9]. For the same molecule, the Potency result in [2], in [3], in assay [4], in assay [5], in assay [6] and in assay [7] was “inactive” throughout. Besides, the Potency entry in assay [8] and in [10] was “inactive” in each case.
In the case of `Cc1cc(-c2ccccc2)nnc1NCCN1CCOCC1`, the result in assay [1] and in [9] was inactive. The Potency result in assay [2], in assay [3], in assay [4], in assay [5], in assay [6] and in [7] was “inactive” each time. Moreover, the Potency entry in assay [8] and in [10] was “inactive” each time.
For `CC1=C(C(=O)O)N2C(=O)[C@@H](NC(=O)[C@H](N)C3=CCC=CC3)[C@H]2SC1`, the outcome in assay [1] and in [9] was inactive. Also, the Potency entry in assay [2], in assay [3], in assay [4], in assay [5], in assay [6] and in assay [7] was “inactive” throughout. For the same molecule, the Potency result in [8] and in assay [10] was “inactive” each time.
In the case of `Cc1ncc([N+](=O)[O-])n1CC(C)O` (configuration not stated), the outcome in assay [1] and in [9] was inactive. In addition, the Potency entry in assay [2], in [3], in assay [4], in assay [5], in [6] and in assay [7] was “inactive” in each case. Also, the Potency result in assay [8] and in assay [10] was “inactive” throughout.
For the molecule `CC(C)C[C@@H]1[C@H](c2ccccc2)OC(=O)N1CCCN1CCCCCC1`, the result in assay [1] and in [9] was inactive. Besides, the Potency result in assay [2], in assay [3], in [4], in assay [5], in assay [6] and in assay [7] was “inactive” each time. The Potency entry in [8] was “inactive”.
For `O=C(O)CONC(=O)c1ccccc1`, the call in assay [1] and in assay [9] was inactive. Further, the Potency result in assay [2], in [3], in [4], in assay [5], in assay [6] and in [7] was “inactive” each time. Moreover, the Potency entry in [8] and in assay [10] was “inactive” in each case.
As to `CCCCCCCCCCCCCCCCCC#N`, the result in assay [1] and in [9] was inactive. In addition, the Potency result in assay [2], in assay [3], in [4], in [5], in assay [6] and in assay [7] was “inactive” each time. Also, the Potency result in [8] and in [10] was “inactive” throughout.
For `c1ccc2c(CC3=NCCN3)cccc2c1`, the molecule was called inactive in assay [1] and in assay [9]. For the same molecule, the Potency result in assay [2], in assay [3], in assay [4], in assay [5], in [6] and in [7] was “inactive” throughout. Moreover, the Potency entry in assay [8] and in assay [10] was “inactive” throughout.
In the case of `C=Cc1ccc(C(C)(C)C)cc1`, the outcome in [1] and in [9] was inactive. Besides, the Potency entry in assay [2], in [3], in assay [4], in assay [5], in assay [6] and in assay [7] was “inactive” each time. The Potency entry in [8] and in assay [10] was “inactive” in each case.
As to `CN(C)C(C)(C)CO`, the molecule was classed as inactive in assay [1] and in assay [9]. Moreover, the Potency result in assay [2], in assay [3], in [4], in assay [5], in assay [6] and in [7] was “inactive” in each case. For the same molecule, the Potency entry in [8] and in [10] was “inactive” each time.
Consider `c1ccc(B(c2ccccc2)c2ccccc2)cc1`, for which the result in [1] and in assay [9] was inactive. Moreover, the Potency result in assay [2], in assay [3], in assay [4], in assay [5], in [6] and in assay [7] was “inactive” in each case. Moreover, the Potency result in assay [8] is “inactive”.
In the case of `Cc1cc(C)c(C(=O)O)c(C)c1`, the result in assay [1] and in [9] was inactive. Also, the Potency entry in assay [2], in [3], in assay [4], in [5], in assay [6] and in assay [7] was “inactive” in each case. The Potency entry in assay [8] and in assay [10] was “inactive” each time.
Consider `CCOC(CN1CCN(CC(C)C(=O)c2ccccc2)CC1)c1ccccc1` (configuration not stated), for which the activity change, negative = cytotoxic was 0.188% [at 15.8 µM] in [1] and 0.651% [at 15.8 µM] in assay [9]. Further, the cytotoxicity in assay [2] is -18.2% [at 15.8 µM]; in assay [6] it was -4.84% [at 15.8 µM]. Further, the cytotoxicity increase is -19.9% [at 15.8 µM] in assay [3], -3.67% [at 15.8 µM] in assay [5], -18.4% [at 15.8 µM] in [7] and -4.22% [at 15.8 µM] in assay [8]. In addition, the activity change, negative = cytotoxicity in assay [4] was 0.0674% [at 15.8 µM].
Consider `CC1=C(O)C(=O)C(C)O1` (configuration not stated), for which the result in assay [1] and in assay [9] was inactive. In addition, the Potency entry in assay [2], in assay [3], in assay [4], in assay [5], in assay [6] and in assay [7] was “inactive” throughout. In addition, the Potency result in assay [8] and in [10] was “inactive” throughout.
